The supplement of paper PMC8728848
This excerpt belongs to a sample that is enriched for the strongest signals.

Key:
Experiment in all cases: glycan array binding signal (z-score within array); higher = stronger binding
Conditions in all cases: glycan notation: IUPAC condensed, linker removed
[1] = target: Fuc(a1-2)Gal(b1-3)GlcNAc(b1-2)Man(a1-3)[Fuc(a1-2)Gal(b1-3)GlcNAc(b1-2)Man(a1-6)]Man(b1-4)GlcNAc(b1-4)GlcNAc
How it was run: (§1)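 Glycan array binding is given as a within-array Z-score, which can be read as non-binding when negative. The arrays, 3228 of them, came from the Consortium for Functional Glycomics database and were retained only where the protein sequence was available. Z-scores were averaged across arrays of the same protein sequence at different concentrations or buffers and across linkers.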

[2] = target: Fuc(a1-2)Gal(b1-3)GlcNAc(b1-3)[Fuc(a1-2)Gal(b1-3)GlcNAc(b1-6)]GalNAc
How it was run: as §1

[3] = target: Fuc(a1-2)Gal(b1-4)GlcNAc(b1-6)GalNAc
How it was run: as §1

[4] = target: Fuc(a1-2)Gal(b1-4)GlcNAc6S
How it was run: as §1

[5] = target: Fuc(a1-2)Gal3S(b1-4)GlcNAc
How it was run: as §1

[6] = target: Fuc(a1-2)[Gal(a1-3)]Gal(b1-3)GalNAc
How it was run: as §1

[7] = target: Fuc(a1-2)[Gal(a1-3)]Gal(b1-4)GlcNAc
How it was run: as §1

[8] = target: Fuc(a1-2)[Gal(a1-3)]Gal(b1-4)[Fuc(a1-3)]GlcNAc
How it was run: as §1

[9] = target: Gal(a1-3)Gal(b1-3)GlcNAc(b1-2)Man(a1-3)[Gal(a1-3)Gal(b1-3)GlcNAc(b1-2)Man(a1-6)]Man(b1-4)GlcNAc(b1-4)GlcNAc
How it was run: as §1

[10] = target: Gal(a1-3)Gal(b1-3)[Fuc(a1-4)]GlcNAc(b1-2)Man(a1-3)[Gal(a1-3)Gal(b1-3)[Fuc(a1-4)]GlcNAc(b1-2)Man(a1-6)]Man(b1-4)GlcNAc(b1-4)GlcNAc
How it was run: as §1

Gal(a1-3)Gal(b1-4)Glc = target: Gal(a1-3)Gal(b1-4)Glc
How it was run: as §1

[11] = target: Gal(a1-4)Gal(b1-3)GlcNAc(b1-2)Man(a1-3)[Gal(a1-4)Gal(b1-3)GlcNAc(b1-2)Man(a1-6)]Man(b1-4)GlcNAc(b1-4)GlcNAc
How it was run: as §1

[12] = target: Gal(b1-3)GlcNAc(a1-6)Gal(b1-4)GlcNAc
How it was run: as §1

[13] = target: Gal(b1-3)GlcNAc(b1-2)Man(a1-3)[Gal(b1-3)GlcNAc(b1-2)Man(a1-6)]Man(b1-4)GlcNAc(b1-4)GlcNAc
How it was run: as §1

[14] = target: Gal(b1-3)[GlcNAc(b1-6)]GalNAc
How it was run: as §1

Gal(b1-4)GlcNAc(b1-2)Man = target: Gal(b1-4)GlcNAc(b1-2)Man
How it was run: as §1

[15] = target: Gal(b1-4)GlcNAc(b1-2)Man(a1-3)Man(b1-4)GlcNAc(b1-4)GlcNAc
How it was run: as §1

[16] = target: Gal(b1-4)GlcNAc(b1-2)Man(a1-3)[Gal(b1-4)GlcNAc(b1-2)Man(a1-6)]Man(b1-4)GlcNAc(b1-4)[Fuc(a1-6)]GlcNAc
How it was run: as §1

[17] = target: Gal(b1-4)GlcNAc(b1-3)Gal(b1-3)GalNAc
How it was run: as §1

[18] = target: Gal(b1-4)GlcNAc(b1-3)Gal(b1-4)GlcNAc(b1-2)Man(a1-3)[Gal(b1-4)GlcNAc(b1-3)Gal(b1-4)GlcNAc(b1-2)Man(a1-6)]Man(b1-4)GlcNAc(b1-4)GlcNAc
How it was run: as §1

[19] = target: Gal(b1-4)GlcNAc(b1-3)Gal(b1-4)GlcNAc(b1-2)[Gal(b1-4)GlcNAc(b1-3)Gal(b1-4)GlcNAc(b1-6)]Man(a1-6)[Gal(b1-4)GlcNAc(b1-3)Gal(b1-4)GlcNAc(b1-2)Man(a1-3)]Man(b1-4)GlcNAc(b1-4)[Fuc(a1-6)]GlcNAc
How it was run: as §1

[20] = target: Gal(b1-4)GlcNAc(b1-3)Gal(b1-4)GlcNAc(b1-3)Gal(b1-4)GlcNAc(b1-3)Gal(b1-4)GlcNAc(b1-3)Gal(b1-4)GlcNAc(b1-2)Man(a1-3)[Gal(b1-4)GlcNAc(b1-3)Gal(b1-4)GlcNAc(b1-3)Gal(b1-4)GlcNAc(b1-3)Gal(b1-4)GlcNAc(b1-3)Gal(b1-4)GlcNAc(b1-2)Man(a1-6)]Man(b1-4)GlcNAc(b1-4)GlcNAc
How it was run: as §1

[21] = target: Gal(b1-4)GlcNAc(b1-3)Gal(b1-4)GlcNAc(b1-3)Gal(b1-4)GlcNAc(b1-3)Gal(b1-4)GlcNAc(b1-3)Gal(b1-4)GlcNAc(b1-2)[Gal(b1-4)GlcNAc(b1-3)Gal(b1-4)GlcNAc(b1-3)Gal(b1-4)GlcNAc(b1-3)Gal(b1-4)GlcNAc(b1-3)Gal(b1-4)GlcNAc(b1-6)]Man(a1-6)[Gal(b1-4)GlcNAc(b1-3)Gal(b1-4)GlcNAc(b1-3)Gal(b1-4)GlcNAc(b1-3)Gal(b1-4)GlcNAc(b1-3)Gal(b1-4)GlcNAc(b1-2)Man(a1-3)]Man(b1-4)GlcNAc(b1-4)[Fuc(a1-6)]GlcNAc
How it was run: as §1

Gal6S(b1-4)GlcNAc = target: Gal6S(b1-4)GlcNAc
How it was run: as §1

GalNAc(b1-3)GlcNAc = target: GalNAc(b1-3)GlcNAc
How it was run: as §1

Glc(a1-6)Glc(a1-6)Glc = target: Glc(a1-6)Glc(a1-6)Glc
How it was run: as §1

GlcA(b1-3)Gal = target: GlcA(b1-3)Gal
How it was run: as §1

[22] = target: GlcNAc(b1-3)Gal(b1-4)GlcNAc(b1-3)Gal(b1-4)GlcNAc(b1-3)Gal(b1-4)GlcNAc(b1-2)Man(a1-3)[GlcNAc(b1-3)Gal(b1-4)GlcNAc(b1-3)Gal(b1-4)GlcNAc(b1-3)Gal(b1-4)GlcNAc(b1-2)Man(a1-6)]Man(b1-4)GlcNAc(b1-4)GlcNAc
How it was run: as §1

Kdn(a2-3)Gal(b1-4)Glc = target: Kdn(a2-3)Gal(b1-4)Glc
How it was run: as §1

Man(a1-6)Man = target: Man(a1-6)Man
How it was run: as §1

B1: PX9961H-bth-557-24-557 (Bacteroides thetaiotaomicron) (protein)
chain: EETRTEVEKKNYMNNAEEAKDVLLGVYRTNTLDAMYGYYLSILFNLGTDISQVEGSGNENFRIIPTNSFPTTQSEVQQTWAALYTGIYRANDFLERISNKIGSYTTTDKKLATLYIAEARALRGMFYFELVRRFGNVVLMTSTQMSNQNPATYVQSAPEKVYEYIEDDLLYACDILPYATDDQYRESNDYRFSKGAALGLLTKVYATWAGYPVKDESKWEAAAKTARILVESGKHGLLKDYEQLWKNTCNGTWDPTESLIEISFYSPTVSGNSDPVGRIGKWNGVKTTAIAGVRGSCAANVKVVHTFVLDWREDVSDIRRDLSIANYQYTDTKKSLWVAGASDTDESAAEKDADPTKAQKNKQNYTPAKWDIQKYVTTNSFINNDKSNVNWYFLRYADVLLLYAEALNEWKHGPDAEAYNAINAVRRRGYGNPSNTSACDLPQGLDETSFREAVRKERSYELSFEGHRRQDLIRWGIYYKTVQATAKELGYWWEGTGSPNYSVATYTEEGKHELFPIPQRDMDLCIQFNQNPKW
- glycan array binding signal (z-score) [1]: 3.58
- glycan array binding signal (z-score) [2]: -0.177
- glycan array binding signal (z-score) [3]: -0.051
- glycan array binding signal (z-score) [4]: -0.38
- glycan array binding signal (z-score) [5]: 0.014
- glycan array binding signal (z-score) [6]: -0.242
- glycan array binding signal (z-score) [7]: -0.408
- glycan array binding signal (z-score) [8]: -0.18
- glycan array binding signal (z-score) [9]: 4.31
- glycan array binding signal (z-score) [10]: -0.134
- glycan array binding signal (z-score) (Gal(a1-3)Gal(b1-4)Glc): -0.054
- glycan array binding signal (z-score) [11]: 5.85
- glycan array binding signal (z-score) [12]: -0.025
- glycan array binding signal (z-score) [13]: 5.54
- glycan array binding signal (z-score) [14]: -0.03
- glycan array binding signal (z-score) (Gal(b1-4)GlcNAc(b1-2)Man): -0.104
- glycan array binding signal (z-score) [15]: 10.2
- glycan array binding signal (z-score) [16]: 4.19
- glycan array binding signal (z-score) [17]: 0.039
- glycan array binding signal (z-score) [18]: 3.35
- glycan array binding signal (z-score) [19]: 3.59
- glycan array binding signal (z-score) [20]: 5.22
- glycan array binding signal (z-score) [21]: 4.46
- glycan array binding signal (z-score) (Gal6S(b1-4)GlcNAc): -0.033
- glycan array binding signal (z-score) (GalNAc(b1-3)GlcNAc): -0.542
- glycan array binding signal (z-score) (Glc(a1-6)Glc(a1-6)Glc): -0.402
- glycan array binding signal (z-score) (GlcA(b1-3)Gal): -0.564
- glycan array binding signal (z-score) [22]: -0.299
- glycan array binding signal (z-score) (Kdn(a2-3)Gal(b1-4)Glc): -0.397
- glycan array binding signal (z-score) (Man(a1-6)Man): -0.064
